Values joined by “and” are separate entries in the source; they are usually repeats but may differ in a detail not shown here. Equal entries are not always repeated. Inconclusive results are not listed. More than one record can exist for a structure, and the calls need not agree. Active and inactive are the calls of the source. Rule for the calls: active = hit-call score of the fitted dose curve at least 0.9, where 1 is the maximum; inconclusive = response in the unintended direction; inactive = score below 0.9.
Key:
[1] = target: rat Gamma-Aminobutyric Acid Type A Receptor, Non-Selective (GABAR-NonSelective), Gabra1 (gene 29705) (UniProt P62813); test: NVS_LGIC_rGABAR_NonSelective: NovaScreen (NVS) Ligand-Gated Ion Channel Assay for rat Gamma-Aminobutyric Acid Type A Receptor, Non-Selective (GABAR-NonSelective) (AID 2283326)
Summary of the method: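 Radioligand displacement on rat whole-brain extract, 1 h, filter scintillation readout; signal loss fitted versus DMSO. Primary screen in duplicate at 25 uM; hits (e.g. ≥30% inhibition) retested in concentration-response up to 50 uM.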

[2] = target: rat Thyrotropin Releasing Hormone Receptor (TRH), Trhr (gene 25570) (UniProt Q01717); test: NVS_GPCR_rTRH: NovaScreen (NVS) G Protein-Coupled Receptor Assay for rat Thyrotropin Releasing Hormone Receptor (TRH) (AID 2283329);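 note: hit means lower bound tracer signal versus DMSO baseline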
Summary of the method: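 Test compounds are screened at 25 uM in duplicate against radioligand binding in rat forebrain membranes, with active pairs followed up over a concentration range. Detection uses filter-based radiodetection after a 4 h exposure.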

[3] = target: human Androgen Receptor (AR), AR (gene 367) (UniProt P10275); test: NVS_NR_hAR: NovaScreen (NVS) Nuclear Receptor Binding Assay for human Androgen Receptor (AR) (AID 2283332)
Summary of the method: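 Radioligand competitive binding, scintillation read-out, in cell-free extract from LnCAP, measured 20 h after dosing. Screened first in duplicate at 25 uM, then concentration series for actives; activity fitted against DMSO.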

[4] = target: Voltage-gated inwardly rectifying potassium channel KCNH2 (Homo sapiens) (UniProt Q12809); test: NVS_IC_hKhERGCh: NovaScreen (NVS) Ion Channel Assay for human Potassium Channel ERG (KhERGCh) (AID 2283333)
Summary of the method: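 Cell-free radioligand competition binding on hERG protein extracted from CHO cells, read by filter-based scintillation counting 0.75 h after dosing. Primary screen at 25 uM in duplicate, actives followed in concentration series. Signal loss fitted versus DMSO.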

[5] = target: human Peripheral-type Benzodiazepine Receptor (PBR), TSPO (gene 706) (UniProt P30536); test: NVS_MP_hPBR: NovaScreen (NVS) Membrane Protein Assay for human Peripheral-type Benzodiazepine Receptor (PBR) (AID 2283331);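 note: hits reduce radioligand binding relative to DMSO baseline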
Summary of the method: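 Scintillation counts of filter-bound radioligand served as read-out after 1 h chemical dosing of human colonic membrane preparations. Activity was scored as signal loss against DMSO; initial duplicates at 25 uM, confirmatory concentration series afterward.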

[6] = target: rat Peripheral-type Benzodiazepine Receptor (PBR), Tspo (gene 24230) (UniProt P16257); test: NVS_MP_rPBR: NovaScreen (NVS) Membrane Protein Assay for rat Peripheral-type Benzodiazepine Receptor (PBR) (AID 2283335)
Summary of the method: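 Rat kidney membranes; radioligand binding with displacement, filter-based scintillation counting, 1 h incubation. Primary screen in duplicate at 25 uM, actives followed in concentration series; loss of binding vs DMSO.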

[7] = target: rat Oxytocin Receptor (OXT), Oxtr (gene 25342) (UniProt P70536); test: NVS_GPCR_rOXT: NovaScreen (NVS) G Protein-Coupled Receptor Assay for rat Oxytocin Receptor (OXT) (AID 2283330)
Summary of the method: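 Radioligand displacement on rat uterine membranes, 1 h incubation, filter-based scintillation counting. Chemicals were screened in duplicate at 25 uM, and those passing threshold were retested in concentration-response up to 50 uM. Loss of binding was fitted versus DMSO.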

[8] = target: human Constitutive Androstane Receptor (CAR), NR1I3 (gene 9970) (UniProt Q14994); test: NVS_NR_hCAR_Agonist: NovaScreen (NVS) Nuclear Receptor Binding Assay for human Constitutive Androstane Receptor Agonism (CAR) (AID 2283328)
Protocol: NVS_NR_hCAR_Agonist is a biochemical, single-readout assay that uses extracted gene-proteins in a cell-free assay. Measurements were taken 1 hour after chemical dosing in a 384-well plate.NVS_NR_hCAR_Agonist is one of one assay component(s) measured or calculated from the NVS_NR_hCAR_Agonist assay. It is designed to make measurements of fluorescent resonance energy transfer, a form of binding reporter, as detected with fluorescent resonance energy transfer signals by Time-Resolved Fluorescence Resonance Energy Transfer (TR-FRET) technology.Data from the assay component NVS_NR_hCAR_Agonist was analyzed into 1 assay endpoint. This assay endpoint, NVS_NR_hCAR_Agonist, was analyzed in the positive analysis fitting direction relative to DMSO as the negative control and baseline of activity. Using a type of binding reporter, gain-of-signal activity can be used to understand changes in the binding as they relate to the gene NR1I3. Furthermore, this assay endpoint can be referred to as a primary readout, because the performed assay has only produced 1 assay endpoint. To generalize the intended target to other relatable targets, this assay endpoint is annotated to the nuclear receptor intended target family, where the subfamily is non-steroidal. […]

[9] = target: rat Glutamate, NMDA Agonist Site (GluNMDA), Grin1 (gene 24408) (UniProt P35439); test: NVS_LGIC_rGluNMDA_Agonist: NovaScreen (NVS) Ligand-Gated Ion Channel Assay for rat Glutamate, NMDA Agonist Site (GluNMDA) (AID 2283327)
Summary of the method: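 Rat forebrain membranes, radioligand binding in the agonist-site protocol; 1 h after dosing; filter-based scintillation counting. Single-concentration duplicate screen at 25 uM, then concentration-response up to 50 uM for actives; gain-of-signal vs DMSO.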

[10] = NVS_IC_rCaBTZCHL: NovaScreen (NVS) Ion Channel Assay for Calcium Channel, Type L, Benzothiazepine Site (CaBTZCHL) (AID 2283337)
Summary of the method: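 Scintillation counting of filter-bound radioligand gave the read-out, with reduced binding versus DMSO scored as activity. Membranes came from rat cortex and were read 1.5 h after compound addition. Chemicals were screened first in duplicate at 25 uM.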

Sequence of rat Gamma-Aminobutyric Acid Type A Receptor, Non-Selective (GABAR-NonSelective), Gabra1 (gene 29705) (P62813 whole entry, looked up): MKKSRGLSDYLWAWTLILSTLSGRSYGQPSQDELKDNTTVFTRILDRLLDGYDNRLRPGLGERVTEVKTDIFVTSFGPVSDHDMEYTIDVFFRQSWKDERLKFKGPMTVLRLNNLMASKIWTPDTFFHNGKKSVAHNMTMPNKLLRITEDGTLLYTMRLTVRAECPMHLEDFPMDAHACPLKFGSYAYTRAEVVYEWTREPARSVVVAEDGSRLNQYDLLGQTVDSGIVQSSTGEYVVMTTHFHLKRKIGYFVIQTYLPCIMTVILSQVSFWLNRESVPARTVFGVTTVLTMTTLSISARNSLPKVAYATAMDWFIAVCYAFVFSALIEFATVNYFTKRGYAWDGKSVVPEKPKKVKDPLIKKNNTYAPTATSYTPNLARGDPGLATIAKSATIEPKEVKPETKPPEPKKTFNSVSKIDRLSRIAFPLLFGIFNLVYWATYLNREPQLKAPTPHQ
Sequence of human Peripheral-type Benzodiazepine Receptor (PBR), TSPO (gene 706) (P30536 whole entry, looked up): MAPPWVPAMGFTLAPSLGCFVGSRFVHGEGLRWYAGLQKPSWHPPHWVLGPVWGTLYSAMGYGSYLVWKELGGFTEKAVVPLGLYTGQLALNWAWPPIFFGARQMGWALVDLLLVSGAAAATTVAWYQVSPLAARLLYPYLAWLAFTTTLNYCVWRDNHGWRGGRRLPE
Sequence of rat Thyrotropin Releasing Hormone Receptor (TRH), Trhr (gene 25570) (Q01717 whole entry, looked up): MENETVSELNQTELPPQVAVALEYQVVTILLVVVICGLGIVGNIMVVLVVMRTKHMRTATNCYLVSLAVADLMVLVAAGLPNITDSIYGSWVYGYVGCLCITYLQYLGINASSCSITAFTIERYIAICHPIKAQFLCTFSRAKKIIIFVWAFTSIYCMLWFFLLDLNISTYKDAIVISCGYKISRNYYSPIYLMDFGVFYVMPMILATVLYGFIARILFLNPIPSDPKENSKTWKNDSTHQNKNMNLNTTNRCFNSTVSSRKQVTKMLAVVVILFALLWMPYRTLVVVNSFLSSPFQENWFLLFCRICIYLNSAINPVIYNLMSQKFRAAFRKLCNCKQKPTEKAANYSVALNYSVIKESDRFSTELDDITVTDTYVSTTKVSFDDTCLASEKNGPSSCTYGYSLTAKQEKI
Sequence of rat Peripheral-type Benzodiazepine Receptor (PBR), Tspo (gene 24230) (P16257 whole entry, looked up): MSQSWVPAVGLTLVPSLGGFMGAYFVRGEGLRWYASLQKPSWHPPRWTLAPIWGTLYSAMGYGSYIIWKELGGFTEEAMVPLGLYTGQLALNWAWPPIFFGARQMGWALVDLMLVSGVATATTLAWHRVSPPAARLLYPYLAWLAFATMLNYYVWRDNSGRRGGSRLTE
Sequence of Voltage-gated inwardly rectifying potassium channel KCNH2 (Homo sapiens) (Q12809 whole entry, looked up): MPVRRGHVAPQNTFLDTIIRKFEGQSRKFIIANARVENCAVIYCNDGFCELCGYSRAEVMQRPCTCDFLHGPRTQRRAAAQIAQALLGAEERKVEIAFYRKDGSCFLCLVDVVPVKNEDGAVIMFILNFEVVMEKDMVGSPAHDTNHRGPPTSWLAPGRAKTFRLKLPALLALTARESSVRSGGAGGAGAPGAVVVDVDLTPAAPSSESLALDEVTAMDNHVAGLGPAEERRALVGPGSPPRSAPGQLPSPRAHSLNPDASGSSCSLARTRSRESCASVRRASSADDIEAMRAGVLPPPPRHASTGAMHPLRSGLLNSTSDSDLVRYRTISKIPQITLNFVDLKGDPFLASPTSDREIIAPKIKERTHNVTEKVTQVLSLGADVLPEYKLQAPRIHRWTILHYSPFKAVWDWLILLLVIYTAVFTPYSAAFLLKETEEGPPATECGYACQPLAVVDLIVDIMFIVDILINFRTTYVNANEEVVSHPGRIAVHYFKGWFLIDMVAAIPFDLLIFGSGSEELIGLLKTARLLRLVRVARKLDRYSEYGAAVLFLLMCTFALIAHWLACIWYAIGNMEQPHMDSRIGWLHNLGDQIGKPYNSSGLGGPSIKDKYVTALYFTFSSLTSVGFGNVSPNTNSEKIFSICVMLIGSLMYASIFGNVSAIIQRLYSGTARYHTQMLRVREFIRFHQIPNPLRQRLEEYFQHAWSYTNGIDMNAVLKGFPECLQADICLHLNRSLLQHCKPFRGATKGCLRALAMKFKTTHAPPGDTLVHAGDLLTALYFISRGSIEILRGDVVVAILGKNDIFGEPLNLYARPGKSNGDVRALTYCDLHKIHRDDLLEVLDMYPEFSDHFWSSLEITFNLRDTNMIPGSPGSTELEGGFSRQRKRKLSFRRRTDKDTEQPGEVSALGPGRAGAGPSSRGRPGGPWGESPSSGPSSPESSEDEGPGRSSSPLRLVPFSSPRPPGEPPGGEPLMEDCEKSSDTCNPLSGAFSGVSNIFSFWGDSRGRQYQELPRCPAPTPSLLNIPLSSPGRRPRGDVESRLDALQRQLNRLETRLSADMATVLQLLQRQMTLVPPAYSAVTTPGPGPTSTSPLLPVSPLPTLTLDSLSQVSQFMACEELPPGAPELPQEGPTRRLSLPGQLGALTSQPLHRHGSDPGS
Sequence of rat Oxytocin Receptor (OXT), Oxtr (gene 25342) (P70536 whole entry, looked up): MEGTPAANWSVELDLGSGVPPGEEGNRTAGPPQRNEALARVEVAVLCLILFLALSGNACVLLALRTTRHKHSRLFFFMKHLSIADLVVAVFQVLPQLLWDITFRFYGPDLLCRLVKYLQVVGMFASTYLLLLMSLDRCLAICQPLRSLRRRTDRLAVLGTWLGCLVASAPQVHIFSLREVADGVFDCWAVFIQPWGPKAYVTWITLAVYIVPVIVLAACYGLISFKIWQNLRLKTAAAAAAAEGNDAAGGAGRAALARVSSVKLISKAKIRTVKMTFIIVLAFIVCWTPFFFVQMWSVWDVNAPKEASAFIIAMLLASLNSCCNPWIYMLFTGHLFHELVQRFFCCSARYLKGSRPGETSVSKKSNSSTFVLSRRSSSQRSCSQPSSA
Sequence of human Androgen Receptor (AR), AR (gene 367) (P10275 whole entry, looked up): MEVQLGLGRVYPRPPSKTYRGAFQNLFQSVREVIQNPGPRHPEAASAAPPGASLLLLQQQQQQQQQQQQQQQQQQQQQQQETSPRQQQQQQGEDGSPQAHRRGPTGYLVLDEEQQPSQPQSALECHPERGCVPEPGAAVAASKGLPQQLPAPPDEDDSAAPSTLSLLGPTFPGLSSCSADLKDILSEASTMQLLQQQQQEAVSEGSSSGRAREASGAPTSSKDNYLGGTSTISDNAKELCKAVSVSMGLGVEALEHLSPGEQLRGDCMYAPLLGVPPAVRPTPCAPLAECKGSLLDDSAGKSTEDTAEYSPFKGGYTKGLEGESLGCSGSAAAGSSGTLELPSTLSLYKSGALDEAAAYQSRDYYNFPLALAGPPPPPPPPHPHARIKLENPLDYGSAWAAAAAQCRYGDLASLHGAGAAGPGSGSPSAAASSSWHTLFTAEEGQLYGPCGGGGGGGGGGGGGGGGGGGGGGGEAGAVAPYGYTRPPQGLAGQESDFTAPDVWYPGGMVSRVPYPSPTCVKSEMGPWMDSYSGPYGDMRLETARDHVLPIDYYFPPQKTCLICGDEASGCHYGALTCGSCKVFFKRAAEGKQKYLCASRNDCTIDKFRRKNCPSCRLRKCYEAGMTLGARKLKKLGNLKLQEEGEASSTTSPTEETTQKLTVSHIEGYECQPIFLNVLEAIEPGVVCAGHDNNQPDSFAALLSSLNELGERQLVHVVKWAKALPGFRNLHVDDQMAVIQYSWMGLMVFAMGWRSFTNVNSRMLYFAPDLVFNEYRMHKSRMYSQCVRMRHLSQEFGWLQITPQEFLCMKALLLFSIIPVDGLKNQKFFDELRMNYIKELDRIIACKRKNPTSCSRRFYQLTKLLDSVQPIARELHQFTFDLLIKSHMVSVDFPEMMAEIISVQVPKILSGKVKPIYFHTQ
Sequence of human Constitutive Androstane Receptor (CAR), NR1I3 (gene 9970) (Q14994 whole entry, looked up): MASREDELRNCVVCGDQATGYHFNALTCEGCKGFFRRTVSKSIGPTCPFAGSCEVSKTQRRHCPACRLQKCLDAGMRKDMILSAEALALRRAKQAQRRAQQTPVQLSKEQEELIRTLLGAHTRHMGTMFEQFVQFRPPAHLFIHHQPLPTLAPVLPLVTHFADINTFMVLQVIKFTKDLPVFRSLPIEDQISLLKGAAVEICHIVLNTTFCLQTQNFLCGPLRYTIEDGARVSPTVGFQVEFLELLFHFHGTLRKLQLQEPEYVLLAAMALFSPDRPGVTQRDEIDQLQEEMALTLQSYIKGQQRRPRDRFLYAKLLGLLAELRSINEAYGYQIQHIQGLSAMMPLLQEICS

c1cc2c3c(cccc3c1)CC2
AC50 [1]: 1.7 µM (active)

CC(C)(C)N(NC(=O)c1ccc(Cl)cc1)C(=O)c1ccccc1
outcome [2]: inactive

CCCCCCCc1ccc(O)cc1
outcome [2]: inactive
outcome [3]: inactive
AC50 [4]: 0.766 µM (active)

CCOS(=O)(=O)OCC
outcome [1]: inactive

CC(C)(C)c1ccccc1OP(=O)(Oc1ccccc1)Oc1ccccc1
AC50 [5]: 1.16 µM (active)

O=P(OCC(Br)CBr)(OCC(Br)CBr)OCC(Br)CBr (stereo not given)
AC50 [5]: 1.25 µM (active) and 139 nM (active)
AC50 [3]: 6.63 µM (active)
AC50 [6]: 0.169 µM (active)
outcome [6]: inactive

O=S(=O)(c1ccc(O)cc1)c1ccc(O)cc1
AC50 [6]: 4.76 µM (active)

CSC(C)(C)C=NO
outcome [7]: inactive

O=P1(N(CCCl)CCCl)NCCCO1 (stereo not given)
outcome [7]: inactive

c1ccc2c(c1)Nc1ccccc1S2
outcome [8]: inactive
outcome [6]: inactive

O=S1(=O)OCC2C(CO1)C1(Cl)C(Cl)=C(Cl)C2(Cl)C1(Cl)Cl (stereo not given)
outcome [2]: inactive

N#Cc1cc([N+](=O)[O-])ccc1N
AC50 [6]: 25 µM (active)

CC(Cc1ccc(OCC(=O)O)cc1)NCC(O)c1csc(C(F)(F)F)n1 (stereo not given)
outcome [9]: inactive

CCCCOCCOP(=O)(OCCOCCCC)OCCOCCCC
AC50 [5]: 7.98 µM (active) and 6.27 µM (active)
AC50 [6]: 7.47 µM (active) and 7.45 µM (active)
outcome [10]: inactive

CCC(C)(C)c1ccc(O)cc1
outcome [5]: inactive

CC(C)(C)c1ccc(O)cc1
outcome [5]: inactive

CCC1(c2ccccc2)C(=O)N=C(O)NC1=O (stereo not given)
outcome [1]: inactive

Cc1cc(C)c(C(=O)P(=O)(c2ccccc2)c2ccccc2)c(C)c1
AC50 [5]: 3.55 µM (active)
outcome [6]: inactive

Nc1ccc2ccccc2c1
AC50 [5]: 6.61 µM (active)
AC50 [6]: 7.21 µM (active)

c1ccc(OP(Oc2ccccc2)Oc2ccccc2)cc1
AC50 [5]: 17.6 µM (active)

CCOP(=S)(NC(C)C)Oc1ccccc1C(=O)OC(C)C (stereo not given)
AC50 [5]: 9.3 µM (active)
outcome [6]: inactive

CCOP(=S)(OCC)SCS(=O)(=O)CC
AC50 [5]: 25 µM (active)

N#Cc1c(-c2ccc(Cl)cc2)[nH]c(C(F)(F)F)c1Br
AC50 [5]: 0.122 µM (active)
AC50 [6]: 0.377 µM (active)

CO/N=C(/C(=O)OC)c1ccccc1COc1ccccc1C
AC50 [5]: 2.76 µM (active)
AC50 [6]: 0.947 µM (active)

Cc1ccc2c(c1N)C(=O)c1ccccc1C2=O
AC50 [5]: 13.9 µM (active)
AC50 [6]: 1.4 µM (active)
outcome [10]: inactive

c1ccc2c(c1)sc1ccccc12
outcome [2]: inactive

O=P(Oc1ccccc1)(Oc1ccccc1)Oc1ccccc1
AC50 [5]: 2.61 µM (active)
AC50 [6]: 1.96 µM (active)

CCOP(=S)(OCC)SCn1nnc2ccccc2c1=O
AC50 [5]: 11.2 µM (active)
AC50 [6]: 9.51 µM (active)

ClC(Cl)(Cl)c1ccccc1
outcome [4]: inactive

O=C(CBr)OCc1ccccc1
outcome [2]: inactive

CC(C)Nc1ccc(Nc2ccccc2)cc1
outcome [10]: inactive

CCOP(=S)(Oc1ccc([N+](=O)[O-])cc1)c1ccccc1 (stereo not given)
outcome [5]: inactive

FC(F)(F)c1ccc(Cl)cc1
outcome [2]: inactive

C=CC(=O)OCC(CC)(COC(=O)C=C)COC(=O)C=C
AC50 [5]: 17.2 µM (active)
AC50 [6]: 25 µM (active)

COC(N)=O
outcome [2]: inactive

Oc1ccc(I)cc1
outcome [5]: inactive

CCCCC(CC)COP(=O)(Oc1ccccc1)Oc1ccccc1 (stereo not given)
outcome [2]: inactive
AC50 [5]: 10.9 µM (active)
AC50 [6]: 2.93 µM (active)
outcome [6]: inactive
outcome [10]: inactive

Nc1ccc([N+](=O)[O-])cc1Cl
outcome [6]: inactive

Source: PubChem BioAssay (EPA / NIEHS)
